Source: PubChem BioAssay (NCATS)
Inconclusive results are not listed. The source made the active and inactive calls. Unless noted, the call rests on the fitted dose curve; in most records, active means well fitted curve in the direction sought with a large enough effect; inconclusive means small, poorly fitted or top-dose-only effect, or another doubt; inactive means no such curve, though single readings can be large; an effect the other way counts as inactive or inconclusive.

Assays:
[1] = MultiTox-Fluor Cytotoxicity Assay - LYMP1-002 - Dead Cells (AID 960);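 further: 0% = DMSO and 100% = tetraoctylammonium bromide; nearly all actives have a fitted effect of over 60% in size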
Summary of the method: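 Concentration-dependent increases in membrane-leaked protease activity are quantified in LYMP1-002 cells after 16 hr treatment; values are normalized against DMSO and tetraoctylammonium bromide (15 uM) controls and AC50 derived by Hill modeling.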

[2] = MultiTox-Fluor Cytotoxicity Assay - LYMP1-003 - Dead Cells (AID 961);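 further: 0% = DMSO and 100% = tetraoctylammonium bromide; nearly all actives have a fitted effect of over 70% in size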
Summary of the method: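 Acute toxicity is scored as increased dead-cell protease activity in human lymphoblastoid LYMP1-003 cells after 16 h compound exposure in complete culture medium. Activity is normalized to DMSO basal and 15 uM tetraoctylammonium bromide as full response.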

[3] = MultiTox-Fluor Cytotoxicity Assay - LYMP1-003 - Live Cells (AID 962);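 further: cells exposed to compound for 16 hours at 37 °C; 0% = DMSO only and full loss = 92 µM tetraoctylammonium bromide; cytotoxic hits lower the live-cell protease signal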
Summary of the method: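 Human lymphoblastoid line LYMP1-003 in complete culture medium, treated 16 hr with titrated compounds. Viable cells quantified via cell-permeant GF-AFC substrate fluorescence; AC50 derived by Hill fitting.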

[4] = Cell Viability - LYMP1-003 - Assay at 24 hr (AID 963);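 further: plate controls were DMSO only for no effect and tetraoctylammonium bromide positive control for full effect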
Summary of the method: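 The lymphoblastoid line was treated with titrated compounds for 24 hours, and viable cell number estimated from luciferase-based ATP luminescence.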

[5] = Cell Viability - LYMP1-003 - Assay at 40 hr (AID 964); further: series mostly up to about 92 µM; on the % scale 0 is the no-effect control and ±100 the full control effect; nearly all actives have a fitted effect of over 60% in size
Summary of the method: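 Acute toxicity is scored as a concentration-dependent loss of intracellular ATP in LYMP1-003 cells (2500/well, complete medium) after 40 hr at 37 C, measured by CellTiter-Glo luminescence; AC50 values derive from standard Hill modelling.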

[6] = Cell Viability - LYMP2-004 (AID 966);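 further: plate controls were DMSO only for no effect and tetraoctylammonium bromide control for full effect; nearly all actives have a fitted effect of over 65% in size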
Summary of the method: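 Viable-cell number estimated from ATP luminescence (CellTiter-Glo) in 2500 human lymphoblastoid cells/well after 24 hr at 37 C with compound. AC50 fitted to the standard Hill equation.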

[7] = Cell Viability - LYMP2-009 (AID 968);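 further: series mostly up to about 92 µM; 0% = DMSO alone and the full-kill end = tetraoctylammonium bromide at 92 µM; nearly all actives have a fitted effect of over 55% in size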
[8] = Cell Viability - LYMP2-011 (AID 969);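 further: 0% = DMSO only and full inhibition = 92 µM tetraoctylammonium bromide; nearly all actives have a fitted effect of over 60% in size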
Summary of the method: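 Cells seeded at 2500 per well rest 5 hr before compound addition, then incubate 24 hr at 37 C. CellTiter-Glo reagent is added for 30 min at room temperature before luminescence detection.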

[9] = Cell Viability - LYMP2-013 (AID 970);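 further: series mostly up to about 92 µM; 0% = DMSO only and full inhibition = tetraoctylammonium bromide control; nearly all actives have a fitted effect of over 55% in size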
Summary of the method: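 In complete culture medium, human lymphoblastoid cells were dosed for 24 hr at 37 C, with tetraoctylammonium bromide (6.4pM to 92 uM) as positive control. Viability reflects luciferase-based ATP signal; AC50 derived from concentration-response curves.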

[10] = Cell Viability - LYMP2-017 (AID 972); further: series mostly up to about 92 µM; on the % scale 0 is the no-effect control and ±100 the full control effect; nearly all actives have a fitted effect of over 55% in size
Summary of the method: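 In this qHTS format, lymphoblastoid cells in complete medium receive test compound for a day at 37 C before ATP content is quantified by luciferase luminescence. Reported AC50 figures come from standard Hill-equation curve fitting.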

[11] = Cell Viability - LYMP2-019 (AID 973);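 further: 0% = DMSO alone and full effect = 92 µM tetraoctylammonium bromide; nearly all actives have a fitted effect of over 55% in size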
Summary of the method: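 AC50 values come from Hill-equation modelling of qHTS concentration-response curves, where viability is measured as luciferase-based ATP luminescence in the lymphoblastoid line after 24 hr compound exposure in complete culture medium.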

[12] = Cell Viability - LYMP2-021 (AID 974)
Summary of the method: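 In qHTS format, compounds are tested against 2500 lymphoblastoid cells per well for 24 h; viable cell number is inferred from ATP-driven luciferase light, and Hill-equation fitting yields AC50 values.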

[13] = Cell Viability - LYMP2-023 (AID 975)
Summary of the method: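 In this qHTS, ATP-based luciferase luminescence (CellTiter-Glo) is quantified in human lymphoblastoid cells after 24 hr compound treatment at 37 C; tetraoctylammonium bromide serves as positive control. Concentration-response curves are Hill-fitted to give AC50.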

[14] = Cell Viability - LYMP2-025 (AID 976);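 further: series mostly up to about 92 µM; plate controls were DMSO only for no effect and tetraoctylammonium bromide control for full effect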
Summary of the method: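 Luminescent ATP readout after 24 hr treatment of a human lymphoblastoid line (LYMP2-025, 2500 cells/well, 37 C). Reagent developed 30 min at room temperature; AC50 fitted with the Hill equation.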

[15] = Cell Viability - LYMP2-002 (AID 977);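 further: series mostly up to about 92 µM; compound exposure lasted 24 h at 37 °C; plate controls were DMSO only for no effect and 92 µM tetraoctylammonium bromide for full effect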
Summary of the method: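 Human lymphoblastoid cells (2500/well) in complete medium were preincubated 5 hr at 37 C, then exposed to compounds for 24 hr at 37 C. Intracellular ATP was read by CellTiter-Glo luminescence; AC50 came from Hill-equation concentration-response fits.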

[16] = Cell Viability - LYMP2-006 (AID 978); further: series mostly up to about 92 µM; on the % scale 0 is the no-effect control and ±100 the full control effect; nearly all actives have a fitted effect of over 60% in size
Summary of the method: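 Human lymphoblastoid cells, 2500 per well, were preincubated 5 hr at 37 C, then exposed to compounds for 24 hr at 37 C in complete medium. Viability was read as intracellular ATP by CellTiter-Glo luminescence; AC50 from Hill-equation fits of qHTS concentration-response data.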

[17] = Cell Viability - LYMP2-007 (AID 979)
Summary of the method: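 Measured via luciferase-based ATP quantitation: lymphoblastoid cells, 24 hr compound exposure at 37 C, AC50 from Hill fits.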

[18] = Cell Viability - LYMP2-008 (AID 980)
Summary of the method: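 Measured: ATP-dependent luminescence, proportional to viable cell number, in human lymphoblastoid cells treated 24 hr with compound in complete culture medium. Values are AC50s from Hill-equation modelling of qHTS titrations.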

[19] = Cell Viability - LYMP2-010 (AID 981)
Summary of the method: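 This 24 hr viability screen uses LYMP2-010 lymphoblastoid cells, quantifies ATP via luciferase luminescence, and derives AC50 from Hill fits of qHTS concentration-response data.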

[20] = Cell Viability - LYMP2-012 (AID 982)
[21] = Cell Viability - LYMP2-014 (AID 983);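 further: series mostly up to about 92 µM; plate controls were DMSO only for no effect and 92 µM tetraoctylammonium bromide for full effect; nearly all actives have a fitted effect of over 50% in size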
Summary of the method: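 Quantitative HTS in lymphoblastoid cells: 24 hr compound exposure, then CellTiter-Glo ATP luminescence. Positive control was tetraoctylammonium bromide, 6.4pM to 92 uM.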

[22] = Cell Viability - LYMP2-016 (AID 984)
Summary of the method: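 Human lymphoblastoid cells (LYMP2-016), 2500/well in complete medium, preincubated 5 hr at 37 C, then compound-treated 24 hr at 37 C. Intracellular ATP read by CellTiter-Glo luminescence after 30 min at room temperature; AC50 from Hill-equation concentration-response fits.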

[23] = Cell Viability - LYMP2-018 (AID 985);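 further: plate controls were DMSO only for no effect and tetraoctylammonium bromide at 92 µM for full effect; nearly all actives have a fitted effect of over 50% in size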
Summary of the method: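 In this qHTS viability assay, cells are treated for 24 hr and cellular ATP is quantified by luciferase-based luminescence, with tetraoctylammonium bromide as positive control.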

[24] = Cell Viability - LYMP2-022 (AID 987)
Summary of the method: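 In this qHTS cytotoxicity screen, compound titrations were incubated 24 hr at 37 C with human lymphoblastoid cells in complete medium. Luciferase-based ATP luminescence provided the viability signal.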

[25] = Cell Viability - LYMP2-024 (AID 988)
Summary of the method: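 Cells at 2500 per well received compound for 24 hr after a 5 hr settling period. Viability was scored by CellTiter-Glo luminescence, with AC50 from Hill fits.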

[26] = Cell Viability - LYMP2-026 (AID 989); further: on the % scale 0 is the no-effect control and ±100 the full control effect; nearly all actives have a fitted effect of over 50% in size
Summary of the method: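 Acute toxicity screen in complete culture medium, with 24 hr compound exposure at 37 C. Viability read as cellular ATP via luciferase reaction, with tetraoctylammonium bromide (6.4pM to 92 uM) as positive control.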

[27] = Cell Viability - LYMP1-002 - Assay at 24 hr (AID 993); further: on the % scale 0 is the no-effect control and ±100 the full control effect
Summary of the method: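 Viability was judged from intracellular ATP using a luciferase read-out, following a 24-hour compound incubation at 37 C of lymphoblastoid cells seeded at 2500 per well. Concentration-response data were fitted to the Hill equation for AC50.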

[28] = Cell Viability - LYMP1-002 - Assay at 40 hr (AID 994)
Summary of the method: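 Concentration-dependent ATP loss after 40 hr treatment at 37 C defined toxicity; AC50 values were obtained by fitting the standard Hill equation.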

[29] = qHTS Assay for Identification of Small Molecule Inducers of Hypoxia Response (AID 2120; active means well fitted curve in the direction sought with a large enough effect in the signal ratio, with a control signal flat, not every such curve was filed as active; the % refers to the signal ratio; further: 0% is about no effect)
Summary of the method: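 HRE-bla ME-180, 2500 cells/well, 0.5% dialyzed FBS medium; cpd titration, 17 h 37 degrees C; CCF4 2.5 h RT; Ex 405, Em 460/530 ratio -> %Activity, AC50.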

[30] = target: Androgen receptor (Homo sapiens) (UniProt P10275); assay: qHTS assay for small molecule agonists of androgen receptor signaling (AID 588515; active means well fitted curve in the direction sought with a large enough effect in the signal ratio, with a control signal flat; the % refers to the signal ratio; further: on the % scale 0 is the no-effect control and ±100 the full control effect); conditions: AR-UAS-bla HEK293, beta-lactamase ratio, agonist 16 h; stronger effect = higher value
Summary of the method: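 Stimulation of an AR-responsive β-lactamase reporter in GripTite HEK293 cells was measured after 16 h compound exposure at 37 °C, via CCF4 fluorescence after 2 h RT. EC50 from Hill fits, normalized to R1881 at 30 nM.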

[31] = target: Glucocorticoid receptor (Homo sapiens) (UniProt P04150); assay: qHTS assay for small molecule agonists of glucocorticoid receptor signaling (AID 588532; active means well fitted curve in the direction sought with a large enough effect in the signal ratio, with a control signal flat; the % refers to the signal ratio;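 further: 100% = dexamethasone at 0.1 µM and 0% = DMSO only wells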); conditions: HeLa MMTV-bla, beta-lactamase ratio, agonist, 18 h; stronger effect = higher value; percent of dexamethasone control, DMSO zero
Summary of the method: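 Quantitative HTS using CellSensor MMTV-bla HeLa cells in charcoal/dextran-treated serum; compounds tested up to 92 uM. After 18 h at 37 C, CCF4 dye reported reporter induction.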

[32] = target: Peroxisome proliferator-activated receptor gamma (Homo sapiens) (UniProt P37231); assay: qHTS assay for small molecule agonists of peroxisome proliferator-activated receptor gamma signaling (AID 588536; active means well fitted curve in the direction sought with a large enough effect in the signal ratio, with a control signal flat, not every such curve was filed as active; the % refers to the signal ratio;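 further: 0% = DMSO basal wells and 100% = rosiglitazone at 2 µM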)
Summary of the method: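 Using GeneBLAzer HEK293 cells, response was quantified by CCF4 fluorescence and normalized between basal DMSO (0%) and rosiglitazone 2 uM (100%); curves yielded half-maximal stimulation concentration and efficacy.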

[33] = target: Vitamin D3 receptor (Homo sapiens) (UniProt P11473); assay: qHTS assay for small molecule antagonists of vitamin D receptor signaling (AID 588541; calls by dose curve;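 further: receptor activated by calcitriol during compound treatment; series mostly up to about 77 µM; on the % scale 0 is the no-effect control and ±100 the full control effect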)
Summary of the method: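 Antagonist-mode beta-lactamase reporter assay: HEK293T VDR-UAS-bla cells were exposed to titrated compound alongside 1-alpha,25-dihydroxyvitamin D3 at 3 nM final for 16 h. Values were normalized to the 50 nM agonist control and DMSO basal, with IC50 and efficacy from Hill equation fits.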

Sequence of Peroxisome proliferator-activated receptor gamma (Homo sapiens) (P37231 whole entry, looked up): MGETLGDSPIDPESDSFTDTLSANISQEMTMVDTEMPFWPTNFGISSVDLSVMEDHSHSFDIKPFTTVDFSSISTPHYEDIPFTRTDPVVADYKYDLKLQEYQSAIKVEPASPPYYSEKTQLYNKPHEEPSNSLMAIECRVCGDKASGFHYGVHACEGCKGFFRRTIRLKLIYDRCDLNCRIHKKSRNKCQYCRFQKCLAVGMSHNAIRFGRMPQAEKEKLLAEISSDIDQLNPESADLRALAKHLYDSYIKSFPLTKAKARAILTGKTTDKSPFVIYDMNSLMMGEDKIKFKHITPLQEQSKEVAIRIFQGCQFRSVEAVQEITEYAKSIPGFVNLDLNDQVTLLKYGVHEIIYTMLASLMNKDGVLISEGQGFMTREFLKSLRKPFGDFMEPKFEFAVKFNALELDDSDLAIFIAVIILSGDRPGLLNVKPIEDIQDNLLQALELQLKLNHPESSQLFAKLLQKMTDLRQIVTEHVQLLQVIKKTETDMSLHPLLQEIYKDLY
Sequence of Androgen receptor (Homo sapiens) (P10275 whole entry, looked up): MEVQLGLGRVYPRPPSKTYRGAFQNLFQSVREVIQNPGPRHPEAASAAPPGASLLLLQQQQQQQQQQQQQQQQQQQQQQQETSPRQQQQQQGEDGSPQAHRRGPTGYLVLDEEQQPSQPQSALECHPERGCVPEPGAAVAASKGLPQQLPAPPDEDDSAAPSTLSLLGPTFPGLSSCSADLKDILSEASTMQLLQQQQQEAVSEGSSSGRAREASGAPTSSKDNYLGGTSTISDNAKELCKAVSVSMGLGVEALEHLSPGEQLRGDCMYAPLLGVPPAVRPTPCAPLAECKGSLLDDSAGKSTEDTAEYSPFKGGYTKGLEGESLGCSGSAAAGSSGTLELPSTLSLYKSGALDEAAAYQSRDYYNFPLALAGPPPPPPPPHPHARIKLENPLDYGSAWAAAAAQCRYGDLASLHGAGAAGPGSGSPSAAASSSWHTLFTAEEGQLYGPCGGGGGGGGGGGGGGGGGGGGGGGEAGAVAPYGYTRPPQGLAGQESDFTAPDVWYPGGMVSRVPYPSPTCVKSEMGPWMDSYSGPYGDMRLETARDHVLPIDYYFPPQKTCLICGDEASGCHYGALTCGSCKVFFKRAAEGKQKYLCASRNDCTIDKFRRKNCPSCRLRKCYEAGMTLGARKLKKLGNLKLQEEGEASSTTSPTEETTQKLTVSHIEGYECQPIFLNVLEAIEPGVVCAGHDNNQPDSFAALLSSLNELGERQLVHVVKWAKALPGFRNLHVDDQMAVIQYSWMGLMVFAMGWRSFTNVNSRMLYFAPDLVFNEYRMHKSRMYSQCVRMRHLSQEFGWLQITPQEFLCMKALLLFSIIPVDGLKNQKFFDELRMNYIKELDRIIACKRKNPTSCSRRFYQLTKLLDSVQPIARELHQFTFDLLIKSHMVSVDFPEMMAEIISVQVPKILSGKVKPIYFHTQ
Sequence of Glucocorticoid receptor (Homo sapiens) (P04150 whole entry, looked up): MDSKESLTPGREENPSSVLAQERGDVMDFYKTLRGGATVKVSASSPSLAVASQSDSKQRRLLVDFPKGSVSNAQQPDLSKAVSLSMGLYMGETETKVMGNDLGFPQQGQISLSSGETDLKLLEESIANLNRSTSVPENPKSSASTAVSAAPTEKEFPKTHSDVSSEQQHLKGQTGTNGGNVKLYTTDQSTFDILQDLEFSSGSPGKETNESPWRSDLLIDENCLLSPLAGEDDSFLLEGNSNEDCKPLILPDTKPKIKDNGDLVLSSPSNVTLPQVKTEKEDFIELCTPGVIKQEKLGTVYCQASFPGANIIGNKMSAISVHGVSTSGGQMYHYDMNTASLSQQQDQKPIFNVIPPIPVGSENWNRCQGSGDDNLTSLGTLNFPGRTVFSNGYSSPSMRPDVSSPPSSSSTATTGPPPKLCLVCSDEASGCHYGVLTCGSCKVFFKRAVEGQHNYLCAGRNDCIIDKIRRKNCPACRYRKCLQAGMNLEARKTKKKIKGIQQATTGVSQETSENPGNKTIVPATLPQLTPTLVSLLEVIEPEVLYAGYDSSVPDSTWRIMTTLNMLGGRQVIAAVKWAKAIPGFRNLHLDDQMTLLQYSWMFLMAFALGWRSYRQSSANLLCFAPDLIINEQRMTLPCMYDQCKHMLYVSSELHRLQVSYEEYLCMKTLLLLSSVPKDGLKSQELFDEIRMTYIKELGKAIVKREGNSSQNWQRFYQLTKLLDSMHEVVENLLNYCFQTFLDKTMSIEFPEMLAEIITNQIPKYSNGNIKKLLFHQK
Sequence of Vitamin D3 receptor (Homo sapiens) (P11473 whole entry, looked up): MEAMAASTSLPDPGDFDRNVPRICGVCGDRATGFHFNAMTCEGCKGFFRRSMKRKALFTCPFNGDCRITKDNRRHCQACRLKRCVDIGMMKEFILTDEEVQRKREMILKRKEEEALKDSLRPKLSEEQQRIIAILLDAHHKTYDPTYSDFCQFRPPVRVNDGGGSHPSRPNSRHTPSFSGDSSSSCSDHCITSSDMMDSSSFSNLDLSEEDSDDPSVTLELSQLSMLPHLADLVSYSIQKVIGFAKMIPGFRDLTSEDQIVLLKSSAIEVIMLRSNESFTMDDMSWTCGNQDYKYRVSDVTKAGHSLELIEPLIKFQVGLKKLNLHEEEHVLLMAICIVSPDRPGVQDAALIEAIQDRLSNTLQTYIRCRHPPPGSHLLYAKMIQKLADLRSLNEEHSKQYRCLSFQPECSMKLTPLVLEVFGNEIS

COC1=CC(=O)OC(CCc2ccccc2)C1 (stereo not drawn)
inactive: Potency [1] | Potency [2] | Potency [3] | Potency [4] | Potency [5] | Potency [6] | Potency [7] | Potency [8] | Potency [9] | Potency [10] | Potency [11] | Potency [12] | Potency [13] | Potency [14] | Potency [15] | Potency [16] | Potency [17] | Potency [18] | Potency [19] | Potency [20] | Potency [21] | Potency [22] | Potency [23] | Potency [24] | Potency [25] | Potency [26] | Potency [27] | Potency [28] | outcome [29] | activation [30] -22.1% | activation [31] -4.92% | outcome [32] | outcome [33]
